± gives the standard deviation of the averaged measurements. Over roughly 25,000 sequences, “ln(normalized median fluorescence intensity)” has its median near 10; the highest 2% begin near 12. The full list was thinned out, with the highest values kept by preference.
Each sequence was assayed on PfAP2-G AP2 domain (GST-tagged) (assay: gcPBM binding intensity (ln(normalized median fluorescence intensity)); higher = stronger DNA binding).
In short: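 Binding intensity is the highest Masliner-normalised natural-log median intensity over replicate spots in either probe orientation. To obtain it, GST-tagged P. falciparum DNA-binding domains made in E. coli were incubated for 1 h on an Agilent 4 × 180k array of primer-extended double-stranded 36-bp intergenic genomic probes plus negative controls. Detection used Alexa488 anti-GST antibody with scanning at 488 nm.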

| Sequence | gcPBM binding intensity (ln) |
| --- | --- |
| AATAAATAAAGAAGTACACACATATATATATATATA [CACACA_site4314] | 11.7 ± 1.1 |
| TAATTTATAAATAATTGTACATAGTTTATTTAGATT [XGTACX_site4599] | 10.9 ± 0.43 |
| TTTTTTTTTTTCTTTTGTACGTATAAAATTATATAA [XGTACX_site2453] | 11.5 ± 0.66 |
| GAAATATTTGTAAAAACATGCATGGTACTTTTAAAA [TGCATGCA_site6] | 11 ± 0.7 |
| GAAAAAAGAAAAAAAAGTACATATATTTAATAAGAC [XGTACX_site6912] | 11.4 ± 0.86 |
| ATATTGTAAGTAAACACACACACATATATATGTATA [CACACA_site8124] | 9.955 ± 0.035 |
| AACAATTAGAACTTTGCACACTTCTATATATTTTGT [CACACA_site674] | 9.91 ± 0.2 |
| ACCCAAGAGAAAAGAGAAAGAAATATGTGTATATTG [GTGCAC_negctrl_site214] | 9.92 ± 0.042 |
| GGTATATAAAAATATTGTACTTAAAAAAATATGTAT [XGTACX_site6253] | 11.4 ± 0.99 |
| AATGAATATTAAAGGAGTACACATAATAAGTAAGAA [XGTACX_site7354] | 11.7 ± 0.99 |
| AATTTCCTTTTTTAAAGTACACAAAAGTTCACTTTG [XGTACX_site4460] | 11.6 ± 0.98 |
| AAATTTATATATAGTTGTACAAAAATATGTTTCGTA [XGTACX_site4801] | 11.2 ± 0.57 |
| ATCTAAACCTTTTGAGCACACATATATATATATATA [CACACA_site8526] | 10.4 ± 0.3 |
| TTATACATATTTATATGTACGTAATATAATATTAAT [XGTACX_site6520] | 11.3 ± 0.91 |
| ATATATACATATATATGTACGTATATTTTTATTTCT [XGTACX_site6198] | 11.6 ± 1.1 |
| AAACAACATGGACACGCACACACAAAAAAAGCATGC [CACACA_site73] | 11 ± 0.48 |
| ATTTAAATAATATGTACACACATTTAAAAAGTTATA [CACACA_site7347] | 11.6 ± 0.94 |
| TTTTTTTTTGGGTGTACACATGAATATATATTTTTT [CACACA_site5254] | 11.7 ± 0.95 |
| TTAATGAAATATTATACACACAAAAAAATAATTTTA [CACACA_site4231] | 9.915 ± 0.092 |

| Sequence | gcPBM binding intensity (ln) |
| --- | --- |
| ATACACATAACATATATATATATATATATATATATC [CACACA_negctrl_site278] | 9.73 ± 0.057 |
| TCGATATATAGACACACACACTTTTAATAATTAAAT [CACACA_site7726] | 10.2 ± 0.24 |
| ACAAAAAAAAAAAAAATACACACACATAAAAAAAAA [TGCATGCA_negctrl_site333] | 10.1 ± 0.13 |
| TATATTAATAATAAGTGTACATATATATATATTTTT [XGTACX_site288] | 11.3 ± 0.81 |
| TTTTTTTTGTGTATTTGTACATAATATATATATATA [XGTACX_site7092] | 10.9 ± 0.49 |
| AGACATTAATGAAGGTGTACATATATTTGACAGAAT [XGTACX_site655] | 11.6 ± 1 |
| GTTTGGTGGTGTTTTGGTACGTACGGGGGTGTATGT [XGTACX_site1211] | 11.7 ± 0.85 |
| TAAATATTTTTTTAGACACACATATATCTATGATAT [CACACA_site1107] | 9.705 ± 0.049 |
| ATACAGATAGGATGCACACATAATTCAAATACAATA [CACACA_site4531] | 10.2 ± 0.13 |
| TTATTTATTTTTATATGTACACAAAAAAAAAAAAAA [XGTACX_site1459] | 11.5 ± 1.1 |
| TATATTTATTTATTCTGTACTGAAGACAGTTATGTA [XGTACX_site8857] | 10.8 ± 0.58 |
| AATTAGATGGATAAATGTACATAATGTGAATATATT [XGTACX_site86] | 11 ± 0.4 |
| AAAAAAGGTAAAAAAAGTACAAAAAAAAAATTAAAA [XGTACX_site6993] | 11.3 ± 0.88 |
| CCCATATTATAGGTGTGTACATAAAAGTATATATAA [XGTACX_site3629] | 11.6 ± 0.95 |
| ATATAAATAAAAAAAAGTACATAATATATAAAAATA [XGTACX_site3065] | 11.5 ± 1 |
| ACTTATAAAATAACATGTACAAATATTTATTATATA [XGTACX_site133] | 11 ± 0.54 |
| TATATATTCCTCCATAGTACAATAATAAAGATAAAA [XGTACX_site5785] | 10.6 ± 0.35 |
| ATATAATAGTTATATTGTACATAAATTATACACCTT [XGTACX_site628] | 11 ± 0.5 |
| AGTAGATATAAAAGGAGTACACATATATATATAAAT [XGTACX_site4375] | 11.6 ± 1 |

| Sequence | gcPBM binding intensity (ln) |
| --- | --- |
| ATGTTTTATAAAAGGCGTACACATATGCTTAAGTAA [XGTACX_site6232] | 11.8 ± 0.94 |
| AATTGAAAAAGAAATTGTACATTTTATTTTTATTAT [XGTACX_site1973] | 10.9 ± 0.42 |
| CAAATGGTAAATGAAAGTACAAATTGTTTTGATTAA [XGTACX_site1536] | 10.8 ± 0.4 |
| ATAGAATAATATTGTAGTACTAAAAATATTCATTTT [XGTACX_site6447] | 11.4 ± 0.92 |
| TATATATAAGAAAAAAGTACAGATATATATATATTC [XGTACX_site4788] | 11.6 ± 1.1 |
| ATAATCCTTGGACACACACACACACTAGTAAATAAA [CACACA_site4423] | 10.9 ± 0.57 |
| AAAATAAAATAAAATACACACATACATACATACAAA [CACACA_site5366] | 10.01 ± 0.028 |
| TAAATTATAACGTGCACACATATTTAAAATGAAATG [CACACA_site2820] | 10.6 ± 0.45 |
| TAATTATTTTTATATTGTACAATATGTAAATATATA [XGTACX_site592] | 10.8 ± 0.58 |
| TATATATAAAAAAAAAGTACATATAATATAATATTT [XGTACX_site7902] | 11.5 ± 1 |
| TAAACATTCTTATATAGTACCCATATTAAAATATAC [XGTACX_site8014] | 10.8 ± 0.58 |
| TTATATGTTTTGTGTACACAATTTATTAAATTAATA [CACACA_site5645] | 11.7 ± 0.88 |
| TTCAAAGGGAAATTAACACACACATATATATATATA [CACACA_site8777] | 10.2 ± 0.67 |
| GGAAACCTTTTTTTTACACACAATATATTAAGACTT [CACACA_site4899] | 9.86 ± 0.014 |
| TTTGTAATAAACTACTTTTTTTTTTTTTTTTTTTTT [CACACA_negctrl_site571] | 10.9 ± 0.35 |
| TATATATTATTTAAAACACACAAAAAAAAAAATTAT [CACACA_site89] | 9.895 ± 0.021 |
| CCGTATTCAAAAAGGAGTACACAATTATATGTTATA [XGTACX_site641] | 11.7 ± 1 |
| TACGTATTTTAATATTTACACACTTATTTTTTATAT [CACACA_site7924] | 10.2 ± 0.13 |
| TTTATATACAAAAATGCACACGAAAAGTAATATATA [CACACA_site9387] | 10.28 ± 0.049 |
